Here are results for 37 compounds from PubChem BioAssay (EPA / NIEHS).

Records with an inconclusive call do not appear. Some structures have more than one record in an assay (separate samples or runs), and their calls can disagree. Activity calls are given as the source filed them. How the source made its calls: active means hit-call score of the fitted dose curve at least 0.9, where 1 is the maximum; inconclusive means response in the unintended direction; inactive means score below 0.9.

As a reminder, the AC50 is the concentration giving half of the maximal activity seen.

The target in the test is Peroxisome proliferator-activated receptor gamma (Homo sapiens) (UniProt P37231). In words: ATG_PPARg_TRANS: Attagene TRANS-FACTORIAL HepG2 Assay for human Peroxisome Proliferator-activated Receptor-gamma (PPARg) (AID 2283007). How it is done: ATG_TRANS is a cell-based, multiplexed-readout assay that uses HepG2, a human liver cell line, with measurements taken at 24 hours after chemical dosing in a 24-well plate.ATG_PPARg_TRANS is one of 30 assay component(s) measured or calculated from the ATG_TRANS assay. It is designed to make measurements of mRNA induction, a form of inducible reporter, as detected with fluorescence intensity signals by Reverse transcription polymerase chain reaction (RT-PCR) and Capillary electrophoresis technology.Data from the assay component ATG_PPARg_TRANS was analyzed into 1 assay endpoint. This assay endpoint, ATG_PPARg_TRANS, was analyzed in the positive analysis fitting direction relative to DMSO as the negative control and baseline of activity. Using a type of inducible reporter, measures of mRNA for gain-of-signal activity can be used to understand the reporter gene at the transcription factor-level as they relate to the gene PPARG. Furthermore, this assay endpoint can be referred to as a primary readout, because this assay has produced multiple assay endpoints where this one serves a reporter gene function. To generalize the intended target to other relatable targets, this assay endpoint is annotated to the nuclear receptor intended target family, where the subfamily is non-steroidal.
Peroxisome proliferator-activated receptor gamma (Homo sapiens), sequence (P37231 whole entry, looked up): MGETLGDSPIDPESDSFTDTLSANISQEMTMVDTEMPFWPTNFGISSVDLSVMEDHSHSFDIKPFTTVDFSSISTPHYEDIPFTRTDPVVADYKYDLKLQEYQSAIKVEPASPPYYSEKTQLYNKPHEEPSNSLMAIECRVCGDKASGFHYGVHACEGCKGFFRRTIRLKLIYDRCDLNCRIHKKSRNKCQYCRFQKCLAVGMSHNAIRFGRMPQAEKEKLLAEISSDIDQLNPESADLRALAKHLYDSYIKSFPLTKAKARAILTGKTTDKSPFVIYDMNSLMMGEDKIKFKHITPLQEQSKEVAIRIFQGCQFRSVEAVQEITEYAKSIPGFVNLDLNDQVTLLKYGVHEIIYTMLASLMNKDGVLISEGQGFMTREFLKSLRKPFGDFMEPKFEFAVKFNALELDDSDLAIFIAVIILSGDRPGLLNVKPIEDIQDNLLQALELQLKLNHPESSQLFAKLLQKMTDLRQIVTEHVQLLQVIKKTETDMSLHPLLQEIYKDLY
Human liver HepG2 cells are transiently transfected with multiple reporter transcription units (MRTUs) in 6-well plates using FuGene 6 reagent (Roche; 3 ml FuGene/1 mg DNA). The MRTU constructs are regulated by a cis-regulating element (promoter). […] A major difference between the CIS and TRANS system is that in CIS activities of endogenous TFs are measured, whereas the TRANS assay evaluates changes in activities of exogenous, chimeric NR-Gal4 proteins. […] At the end of 24 hour incubation, total RNA was isolated using TriZol reagent (Invitrogen). The isolated RNA is then reverse-transcribed using oligo(dT) primer and Mo-MLV reverse transcriptase (Invitrogen) with DNAse I (Ambion) treatment for 30 min. The one-tenth of the produced cDNA was amplified by PCR using Taq DNA polymerase (Invitrogen) and two reporter sequence-specific primers. The PCR products were fluorescently labeled by primer extension with 6-arboxyfluorescein (6-FAM) 5'-labeled reporter sequence-specific primer (2 min at 95 C, 20 s at 68 C and 10 min at 72 C) and these products were digested with 5U of HpaI (New England Biolabs) for 2h at 37 C. The fragments were purified using Qiaquick PCR columns (Qiagen), analyzed on an ABI 3130xL genetic analyzer (Applied Biosystems) with peak positions identified by using a set of X-rhodamine (ROX)-labeled MapMarker1000 molecular weight standards (BioVentures). The raw capillary electrophoresis data was processed using Attagraph software (Attagene).
As for `CN1CSC(=S)N(C)C1`, the result was inactive. Still for that read-out and setting: in the case of `COP(=O)(OC)OC=C(Cl)Cl` it was “inactive”. Regarding `Oc1cc(Cl)ccc1Oc1ccc(Cl)cc1Cl`, the AC50 is 11.1 µM (active) [middle of 6 runs] and the outcome was inactive.

Consider `CNC(=O)/C=C(\C)OP(=O)(OC)OC`, for which the compound was classed as inactive.

Take `CCOC1Oc2ccc(OS(C)(=O)=O)cc2C1(C)C` (stereo not given): the result was inactive. Regarding `CCS(=O)(=O)c1cccnc1S(=O)(=O)NC(=O)Nc1nc(OC)cc(OC)n1`, the result was inactive. As to `CC(C)N(C(=O)COc1nnc(C(F)(F)F)s1)c1ccc(F)cc1`, the AC50 was 14.3 µM (active).

For `C[C@H]1[C@H](c2ccc(Cl)cc2)SC(=O)N1C(=O)NC1CCCCC1`, the concentration at half-maximal activity (AC50) was 16 µM (active). Take `CNC(=O)CSP(=S)(OC)OC`: the compound was called inactive. For the compound `O=C(O)CCCOc1ccc(Cl)cc1Cl`, the result was inactive and the half-maximal activity concentration (AC50) is 34.5 µM (active). As to `COC(=O)c1ccccc1S(=O)(=O)NC(=O)N(C)c1nc(C)nc(OC)n1`, the result was inactive. Same read-out and setting: in the case of `Cc1cc(C)nc(NC(=O)NS(=O)(=O)c2ccccc2C(=O)OC2COC2)n1` it was “inactive”; in that of `CC(C)(C)C(O)/C(=C\c1ccc(Cl)cc1Cl)n1cncn1` (stereo not given), “inactive”.

`Oc1ccc(Cl)cc1Cc1ccccc1`: the compound was classed as inactive and the AC50 is 8.85 µM (active) [middle of 4 runs]. Take `CC1(C)C(C=C(Cl)Cl)C1C(=O)OC(C#N)c1ccc(F)c(Oc2ccccc2)c1` (stereo not given): the AC50 is 20.9 µM (active). With `N#Cc1c(Cl)c(Cl)c(Cl)c(C#N)c1Cl`, the compound was classed as inactive. Turning to `Clc1ccccc1-c1nnc(-c2ccccc2Cl)nn1`, the AC50 was 64.7 µM (active). Regarding `CC1(c2ccc(Oc3ccccc3)cc2)OC(=O)N(Nc2ccccc2)C1=O` (stereo not given), the result was inactive.

Turning to `CCC(C)(C)C(=O)OC1=C(c2ccc(Cl)cc2Cl)C(=O)OC12CCCCC2`, the compound was classed as inactive. Turning to `[2H]C1([2H])[n+]2ccccc2-c2cccc[n+]2C1([2H])[2H]`, the compound was called inactive. The same measure, in the same setting: in the case of `CCCN(CCOc1c(Cl)cc(Cl)cc1Cl)C(=O)n1ccnc1` it was “inactive”. Regarding `COP(=S)(OC)Oc1ccc(SC)c(C)c1`, the AC50 is 33.3 µM (active). Turning to `CC(C)OC(=O)Nc1cccc(Cl)c1`, the AC50 was 50 µM (active). Turning to `CCN(CC)C(=O)SCc1ccc(Cl)cc1`, the AC50 is 37.1 µM (active). For `O=C(Nc1ccccc1)Nc1cnns1`, the compound was classed as inactive. The same measure, in the same setting: the same measure for `OCCOc1ccccc1`: “inactive”; for `CCCN(CCC)c1c([N+](=O)[O-])cc(C(F)(F)F)cc1[N+](=O)[O-]`: “inactive”. `C#CCN1C(=O)COc2cc(F)c(N3C(=O)C4=C(CCCC4)C3=O)cc21`: the AC50 is 50 µM (active).

`O=[N+]([O-])c1c(Cl)c(Cl)c(Cl)c(Cl)c1Cl`: the AC50 was 16.4 µM (active). Regarding `ClC1C(Cl)C(Cl)C(Cl)C(Cl)C1Cl` (stereo not given), the call was inactive.

As for `CCOc1nc(NC)nc(NC(=O)NS(=O)(=O)c2ccccc2C(=O)OC)n1`, the outcome was inactive.

On to `O=C(NC(=O)c1c(F)cccc1F)Nc1ccc(OC(F)(F)C(F)OC(F)(F)F)c(Cl)c1` (stereo not given), for which the compound was called inactive. On the same count and under the same terms, the same measure for `O=C1c2ccccc2C(=O)N1SC(Cl)(Cl)Cl`: “inactive”; for `O=S1OCC2C(CO1)C1(Cl)C(Cl)=C(Cl)C2(Cl)C1(Cl)Cl` (stereo not given): “inactive”; for `Cc1[nH]c(=O)n(C(C)(C)C)c(=O)c1Cl`: “inactive”. In the case of `CCC(C)(NC(=O)c1cc(Cl)c(C)c(Cl)c1)C(=O)CCl` (stereo not given), the half-maximal activity concentration (AC50) was 0.878 µM (active). As for `COP(=S)(OC)Oc1ccc([N+](=O)[O-])cc1`, the compound was classed as inactive.
